According to PubChem BioAssay (Tox21):
Records with an inconclusive call do not appear. Activity calls are given as the source filed them. Unless noted, calls follow the shape of the dose curve; as a rule, active = well fitted curve in the direction sought with a large enough effect in the repeat runs; inconclusive = weak or mixed curves; inactive = no such curve, though single readings can be large; an effect the other way counts as inactive or inconclusive.

Legend:
[1] = qHTS assay to identify small molecule agonists of the constitutive androstane receptor (CAR) signaling pathway - cell viability counter screen (AID 1224836); also: nearly all actives have a fitted effect of over 45% in size
Method in brief: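 Viability read-out: CellTiter-Fluor fluorescence after 23 h compound exposure at 37 C/5% CO2 in double-stable HepG2-CYP2B6-hCAR cells, with PK11195 present at 0.75 uM final; compounds tested in 15-point titration.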

[2] = qHTS assay to identify small molecule antagonists of the constitutive androstane receptor (CAR) signaling pathway - cell viability counter screen (AID 1224837); also: nearly all actives have a fitted effect of over 45% in size
Method in brief: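 Counter screen run in HepG2-CYP2B6-hCAR cells: 4 hr settle, compound titration (15 concentrations) with 50 nM CITCO, 23 hr at 37 C/5% CO2, CellTiter-Fluor fluorescence.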

[3] = target: Nuclear receptor subfamily 1 group I member 3 (Homo sapiens) (UniProt Q14994); test: qHTS assay to identify small molecule antagonists of the constitutive androstane receptor (CAR) signaling pathway (AID 1224838);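 also: HepG2 cells stably expressing hCAR with CYP2B6 luciferase reporter stimulated by CITCO; nearly all actives have a fitted effect of over 40% in size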
Method in brief: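 Cell line: HepG2 double-stable for hCAR and CYP2B6-2.2kb reporter. Agonist: CITCO, 50 nM final. Compounds: 15 concentrations, 24 h, 37 C. Detection: ONE-Glo luminescence.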

[4] = target: Nuclear receptor subfamily 1 group I member 3 (Homo sapiens) (UniProt Q14994); test: qHTS assay to identify small molecule agonists of the constitutive androstane receptor (CAR) signaling pathway (AID 1224839); also: nearly all actives have a fitted effect of over 15% in size; also: potency is read from the fitted curve at half-maximal effect;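 as to activation: HepG2 cells stably carrying human CAR and a CYP2B6 luciferase reporter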
Method in brief: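 Luminescence read-out (ONE-Glo, 30 min, room temperature) from double-stable HepG2-CYP2B6-hCAR cells exposed 24 h to 15-point compound series in presence of 0.75 uM PK11195 final.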

[5] = qHTS assay to identify small molecule antagonists of the estrogen related receptor signaling pathway with the pleiotropic PPARgamma coactivator (PGC) from Tox21 10K library - cell viability counter screen (AID 1224840; active = well fitted cell-killing curve with a large enough effect in the repeat runs, not every such curve was filed as active; also: nearly all actives have a fitted effect of over 40% in size; also: potency is read from the fitted curve at half-maximal effect)
Method in brief: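 Following seeding of 2,000 PGC/ERR cells/well and 6 hours' incubation, test compounds were delivered in DMSO. The plates then sat 17.5 hours at 37 C before a fluorogenic live-cell protease reagent (CellTiter-Fluor) was read after 30 min.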

[6] = qHTS assay to identify small molecule antagonists of the estrogen related receptor signaling pathway with the pleiotropic PPARgamma coactivator (PGC) from Tox21 10K library (AID 1224841; call rule not given here; also: actives are mostly falling curves and most rising ones were filed inactive; nearly all actives have a fitted effect of over 50% in size)
Method in brief: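 qHTS antagonist format: PGC/ERR cells, 2k/well, compound in DMSO by pin transfer after 6 h attachment, 18 h treatment at 37 C, One-Glo luminescence read at 30 min.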

[7] = qHTS assay to identify small molecule agonists of the estrogen related receptor signaling pathway with the pleiotropic PPARgamma coactivator (PGC) from Tox21 10K library (AID 1224842); also: nearly all actives have a fitted effect of over 15% in size; also: potency is read from the fitted curve at half-maximal effect
Method in brief: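 PGC/ERR reporter cells (NTP line) were seeded 2,000 per well, rested 6 h at 37 C/5% CO2, then pin-dosed with compounds in DMSO for 18 h at 37 C; luciferase read by One-Glo luminescence after 30 min at room temperature.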

[8] = target: Thyrotropin receptor (Homo sapiens) (UniProt P16473); test: qHTS assay to identify small molecule agonists of the thyroid stimulating hormone receptor (TSHR) signaling pathway (AID 1224843; calls by dose curve; also: nearly all actives have a fitted effect of over 45% in size)
Method in brief: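 Cell line HEK293 with TSHR; density 800/well. Exposure 30 min RT. Readout HTRF cAMP (cAMP-d2/anti-cAMP-cryptate), 1 h RT before reading.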

[9] = qHTS assay to identify small molecule agonists of the hypoxia (HIF-1) signaling pathway - cell viability counter screen (AID 1224844; calls by dose curve; also: nearly all actives have a fitted effect of over 50% in size)
Method in brief: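 Cells (HRE-bla ME-180, 2,000 per well) sat 5 hrs at 37C, got compound for 17 hrs, were read for CCF4-AM FRET, and were finally lysed with CellTiter-Glo for a 30 min room-temperature luminescence read.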

[10] = qHTS assay to identify small molecule agonists of H2AX (AID 1224845; active = well fitted activation curve with a large enough effect in the signal ratio in the repeat runs, not every such curve was filed as active; the % refers to the signal ratio)
Method in brief: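 Wild-type CHO-K1 cells plated overnight, then exposed 3 hr at 37C to compounds at 15 concentrations (0.76% DMSO). Lysed, then HTRF anti-pH2AX(S139)-cryptate/anti-H2AX-d2 detection after 24 hr at room temperature; emissions 665 and 620 nm.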

[11] = qHTS assay to identify small molecule agonists of the hypoxia (HIF-1) signaling pathway (AID 1224846; active = well fitted activation curve with a large enough effect in the signal ratio in the repeat runs, not every such curve was filed as active; the % refers to the signal ratio)
Method in brief: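 A low-serum medium (0.5% dialyzed FBS) holding 2,000 HRE-bla ME-180 cells per well is preincubated for 5 hrs, dosed with compounds by pintool, and kept a further 17 hrs at 37C, 5% CO2 before CCF4-AM FRET detection of beta-lactamase.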

[12] = qHTS assay to identify small molecule agonists of H2AX - cell viability counter screen (AID 1224847; calls by dose curve; also: top concentration of the series differs between compounds; nearly all actives have a fitted effect of over 30% in size)
Method in brief: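 CHO-K1 wt, 1000 cells/well, o/n 37C; cpds 15 conc, 3 h 37C, 0.76% DMSO; CellTiter-Glo, 30 min RT, luminescence.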

[13] = qHTS assay to identify small molecule antagonists of the estrogen related receptor (ERR) signaling pathway from Tox21 library (AID 1224848); also: nearly all actives have a fitted effect of over 50% in size; also: potency is read from the fitted curve at half-maximal effect
Method in brief: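 Screening used an ERR reporter line supplied by NTP, exposed for 18 h at 37 C to library compounds delivered in DMSO. Signal was luciferase luminescence developed with ONE-Glo at room temperature for 30 min.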

[14] = qHTS assay to identify small molecule agonists of the estrogen related receptor (ERR) signaling pathway from Tox21 library (AID 1224849; calls by dose curve; also: nearly all actives have a fitted effect of over 15% in size); settings: ERR reporter cell line, ONE-Glo luciferase, 18 h
Method in brief: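 Screening used an NTP-provided ERR luciferase cell line. Compounds in DMSO were added 6 h after seeding and left 18 h at 37 C before a 30 min ONE-Glo step and luminescence reading.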

[15] = qHTS RealTime-Glo MT Cell Viability Assay in HepG2 cells - 24 hour (AID 1224867); also: nearly all actives have a fitted effect of over 50% in size
Method in brief: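 Viability was tracked continuously by NanoLuc luminescence from prosubstrate reduced by living HepG2 cells, at successive time points over 40 h of compound exposure. Cells with reagent were preincubated 5 h at 37 °C before compound addition.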

[16] = qHTS RealTime-Glo MT Cell Viability Assay in HEK293 cells - 32 hour (AID 1224868); also: nearly all actives have a fitted effect of over 50% in size; also: potency is read from the fitted curve at half-maximal effect
Method in brief: (§1)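 Viability tracked continuously by luminescence as live cells reduce a prosubstrate for NanoLuc; HEK293 cells preincubated 5 h, compound-treated at 37 C, and read at 0, 8, 16, 24, 32 and 40 h.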

[17] = A CellTox Green Cytotoxicity Assay to monitor cytotoxicity in HEK293 cells - 0 hour (AID 1224869); also: nearly all actives have a fitted effect of over 50% in size; also: potency is read from the fitted curve at half-maximal effect
Method in brief: (§2)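 Fluorescence intensity, read at 0, 8, 16, 24, 32 and 40 h of compound treatment, reflected dye binding to DNA of dead HEK293 cells; compounds (23 nL, DMSO) were added 5 h after plating cells with reagent.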

[18] = qHTS RealTime-Glo MT Cell Viability Assay in HepG2 cells - 40 hour (AID 1224870); also: nearly all actives have a fitted effect of over 50% in size
Method in brief: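 HepG2 cells mixed with RealTime-Glo MT reagents (NanoLuc plus cell-permeant prosubstrate) were seeded at 600 cells/well, incubated 5 h at 37 C/5% CO2, then pinned with compounds in DMSO; nonlytic luminescence tracked viability during 40 h treatment.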

[19] = A CellTox Green Cytotoxicity Assay to monitor cytotoxicity in HEK293 cells - 40 hour (AID 1224871); also: nearly all actives have a fitted effect of over 45% in size; also: potency is read from the fitted curve at half-maximal effect
Method in brief: as §2

[20] = qHTS RealTime-Glo MT Cell Viability Assay in HEK293 cells - 16 hour (AID 1224872); also: nearly all actives have a fitted effect of over 50% in size; also: potency is read from the fitted curve at half-maximal effect
Method in brief: as §1
% is scaled to controls: 0 for no effect and ±100 for the full control effect.

Sequence of Nuclear receptor subfamily 1 group I member 3 (Homo sapiens) (Q14994 whole entry, looked up): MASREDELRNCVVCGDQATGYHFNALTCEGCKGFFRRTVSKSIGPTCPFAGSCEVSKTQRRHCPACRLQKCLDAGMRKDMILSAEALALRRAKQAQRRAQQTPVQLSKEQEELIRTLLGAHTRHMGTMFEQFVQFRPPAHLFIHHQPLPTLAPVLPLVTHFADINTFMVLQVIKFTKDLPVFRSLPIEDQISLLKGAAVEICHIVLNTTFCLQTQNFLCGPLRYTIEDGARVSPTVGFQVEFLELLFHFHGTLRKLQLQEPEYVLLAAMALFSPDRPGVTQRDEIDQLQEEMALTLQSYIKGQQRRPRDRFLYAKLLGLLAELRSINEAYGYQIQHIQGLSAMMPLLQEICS
Sequence of Thyrotropin receptor (Homo sapiens) (P16473 whole entry, looked up): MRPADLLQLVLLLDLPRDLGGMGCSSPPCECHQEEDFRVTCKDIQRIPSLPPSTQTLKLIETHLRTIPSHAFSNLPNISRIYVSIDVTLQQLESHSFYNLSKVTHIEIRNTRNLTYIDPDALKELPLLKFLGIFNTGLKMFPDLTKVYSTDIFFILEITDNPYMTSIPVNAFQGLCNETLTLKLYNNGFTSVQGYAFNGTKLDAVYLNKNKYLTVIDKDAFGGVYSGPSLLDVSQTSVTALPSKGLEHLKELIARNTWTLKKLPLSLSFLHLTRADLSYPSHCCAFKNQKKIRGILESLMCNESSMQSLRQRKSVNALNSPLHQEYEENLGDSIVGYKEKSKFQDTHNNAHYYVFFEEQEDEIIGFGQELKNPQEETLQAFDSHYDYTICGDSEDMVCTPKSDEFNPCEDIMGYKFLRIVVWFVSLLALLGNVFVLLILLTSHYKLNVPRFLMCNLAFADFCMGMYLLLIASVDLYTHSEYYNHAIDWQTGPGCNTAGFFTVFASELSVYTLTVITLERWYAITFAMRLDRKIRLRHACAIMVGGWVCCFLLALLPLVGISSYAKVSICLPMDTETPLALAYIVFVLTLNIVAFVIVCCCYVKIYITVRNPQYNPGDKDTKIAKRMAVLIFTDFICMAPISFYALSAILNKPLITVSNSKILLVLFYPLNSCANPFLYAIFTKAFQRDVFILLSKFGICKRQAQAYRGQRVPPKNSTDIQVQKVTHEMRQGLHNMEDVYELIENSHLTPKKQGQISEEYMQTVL

CCc1ccc(Br)cc1
inactive: Potency [1] | Potency [2] | Potency [3] | Potency [4] | Potency [5] | Potency [6] | Potency [7] | Potency [8] | Potency [9] | Potency [10] | Potency [11] | Potency [12] | Potency [13] | activity change, positive = activation ([14]; at 92.4 µM (top of the series)) 5.1% | Potency [15] | Potency [16] | Potency [17] | Potency [18] | Potency [19]

CCOC(=O)c1ccc(C2CCC(NC[C@H](O)COc3ccc(O)c(NS(C)(=O)=O)c3)CC2)cc1 (stereo not given in full)
active: Potency [5] 63.3 µM | Potency [13] 56.4 µM | Potency [16] 20.2 µM | Potency [20] 20.2 µM
inactive: Potency [1] | Potency [2] | Potency [3] | Potency [4] | Potency [6] | Potency [7] | Potency [9] | Potency [11] | activity change, positive = activation ([14]; at 92.4 µM (top of the series)) -46.8% | Potency [17]

Nc1ccc(C(=O)O)c(O)c1
inactive: Potency [1] | Potency [2] | Potency [3] | Potency [4] | Potency [5] | Potency [6] | Potency [7] | Potency [8] | Potency [9] | Potency [10] | Potency [12] | activity change, positive = activation ([14]; at 42.5 µM (top of the series)) -27.4% | Potency [15] | Potency [16] | Potency [17] | Potency [18] | Potency [19] | Potency [20]

OC[C@@H](O)[C@@H](O)CO
inactive: Potency [1] | Potency [2] | Potency [3] | Potency [4] | Potency [5] | Potency [6] | Potency [7] | Potency [8] | Potency [9] | Potency [10] | Potency [11] | Potency [12] | Potency [13] | activity change, positive = activation ([14]; at 92.4 µM (top of the series)) 4.53% | Potency [15] | Potency [16] | Potency [17] | Potency [18] | Potency [19] | Potency [20]

CCc1cccc(CC)c1NC(=O)CN(CC(=O)O)CC(=O)O
inactive: Potency [1] | Potency [2] | Potency [3] | Potency [4] | Potency [5] | Potency [8] | Potency [9] | Potency [10] | Potency [11] | Potency [12] | Potency [15] | Potency [16] | Potency [17] | Potency [18] | Potency [19] | Potency [20]

CCOC(=O)NNc1ccc(N(CC)CC(C)O)nn1 (stereo not given)
inactive: Potency [1] | Potency [2] | Potency [3] | Potency [4] | Potency [5] | Potency [6] | Potency [8] | Potency [9] | Potency [11] | Potency [12] | Potency [13] | activity change, positive = activation ([14]; at 42.5 µM (top of the series)) 0.457% | Potency [15] | Potency [16] | Potency [17] | Potency [19] | Potency [20]

CCCC(=O)OCCc1ccccc1
active: Potency [17] 43.6 µM | Potency [19] 49 µM
inactive: Potency [1] | Potency [2] | Potency [3] | Potency [4] | Potency [5] | Potency [8] | Potency [9] | Potency [10] | Potency [11] | Potency [12] | Potency [15] | Potency [16] | Potency [18] | Potency [20]

COc1cc(/C=C/c2ccccc2)oc(=O)c1
active: Potency [4] 7.96 µM | Potency [7] 5.64 µM | activity change, positive = activation ([14]; at 92.4 µM (top of the series)) 36.4%
inactive: Potency [1] | Potency [2] | Potency [3] | Potency [5] | Potency [6] | Potency [8] | Potency [9] | Potency [10] | Potency [11] | Potency [12] | Potency [13] | Potency [15] | Potency [17] | Potency [19]

Cc1ccc(-c2ccccc2)cc1
inactive: Potency [1] | Potency [2] | Potency [3] | Potency [4] | Potency [5] | Potency [6] | Potency [7] | Potency [8] | Potency [9] | Potency [10] | Potency [11] | Potency [12] | Potency [13] | activity change, positive = activation ([14]; at 92.4 µM (top of the series)) -3.62% | Potency [17] | Potency [18] | Potency [20]

O=C(O)c1cc(=O)c2ccccc2o1
inactive: Potency [1] | Potency [2] | Potency [3] | Potency [4] | Potency [5] | Potency [6] | Potency [8] | Potency [9] | Potency [10] | Potency [11] | Potency [12] | Potency [13] | activity change, positive = activation ([14]; at 42.5 µM (top of the series)) -3.87% | Potency [15] | Potency [16] | Potency [17] | Potency [18] | Potency [19]

OCC(F)(F)F
inactive: Potency [1] | Potency [2] | Potency [3] | Potency [4] | Potency [5] | Potency [6] | Potency [7] | Potency [8] | Potency [9] | Potency [10] | Potency [11] | Potency [12] | Potency [13] | activity change, positive = activation ([14]; at 92.4 µM (top of the series)) -0.31% | Potency [15] | Potency [16] | Potency [17] | Potency [19]

CC(C)CCCCCOC(=O)CCS
inactive: Potency [1] | Potency [2] | Potency [3] | Potency [4] | Potency [5] | Potency [6] | Potency [7] | Potency [8] | Potency [9] | Potency [10] | Potency [11] | Potency [12] | Potency [13] | activity change, positive = activation ([14]; at 92.4 µM (top of the series)) 3.69% | Potency [15] | Potency [16] | Potency [17] | Potency [18] | Potency [19] | Potency [20]

C#C[C@]1(OC(C)=O)CC[C@H]2[C@@H]3CCC4=C/C(=N/O)CC[C@@H]4[C@H]3CC[C@@]21CC
active: Potency [20] 23.9 µM
inactive: Potency [1] | Potency [2] | Potency [3] | Potency [4] | Potency [5] | activity change, positive = activation ([14]; at 42.5 µM (top of the series)) -41.4% | Potency [17] | Potency [18] | Potency [19]
